The sample as a whole holds a higher share of the strongest signals than the screen did.
Key:
Experiment in all cases: glycan array binding signal (z-score within array); higher = stronger binding
Conditions in all cases: glycan notation: IUPAC condensed, linker removed
[1] = molecular target: Neu5Ac(a2-6)Gal(b1-4)GlcNAc6S
Outline: (§1)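 The Consortium for Functional Glycomics database supplied 3228 glycan arrays, of which those lacking an available protein sequence were dropped. The binding signal, a within-array Z-score, was averaged across arrays of the same protein sequence and across linkers. Negative scores can be read as non-binding.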

[2] = molecular target: Neu5Ac(b2-6)Gal(b1-4)GlcNAc
Outline: as §1

[3] = molecular target: Neu5Gc(a2-3)Gal(b1-4)Glc
Outline: as §1

B1: DC-SIGN (Canis lupus), XP_853402 (protein)
chain: AGLCRPCPWKWELFQESCYFFSQTQNTWKESISACQNLRAQLVIINSTEEQKFLKSWNTRNNQRTWIGLSDHHNEGSWKWVDNTPLQLSFWKEGEPNNHGDEDCVELYSDGWNDNRCSTENFWICKKPSSPCPGPGLNDIFEAQKIEWHE
glycan array binding signal (z-score) [1]: -0.341
glycan array binding signal (z-score) [2]: -0.361
glycan array binding signal (z-score) [3]: -0.065

Reference: the supplement of paper PMC8728848
